The results in this text go back to ChEMBL document CHEMBL1961873, “Compounds: GSK PKIS; Assays: Nanosyn kinase panel” (2012).

Test [1] addresses Protein kinase C gamma type (Homo sapiens) (UniProt P05129). The settings on record: at 1 µM.
Test [2] addresses T1, Protein kinase C iota type (Homo sapiens) (UniProt P41743).
T1 sequence (whole entry): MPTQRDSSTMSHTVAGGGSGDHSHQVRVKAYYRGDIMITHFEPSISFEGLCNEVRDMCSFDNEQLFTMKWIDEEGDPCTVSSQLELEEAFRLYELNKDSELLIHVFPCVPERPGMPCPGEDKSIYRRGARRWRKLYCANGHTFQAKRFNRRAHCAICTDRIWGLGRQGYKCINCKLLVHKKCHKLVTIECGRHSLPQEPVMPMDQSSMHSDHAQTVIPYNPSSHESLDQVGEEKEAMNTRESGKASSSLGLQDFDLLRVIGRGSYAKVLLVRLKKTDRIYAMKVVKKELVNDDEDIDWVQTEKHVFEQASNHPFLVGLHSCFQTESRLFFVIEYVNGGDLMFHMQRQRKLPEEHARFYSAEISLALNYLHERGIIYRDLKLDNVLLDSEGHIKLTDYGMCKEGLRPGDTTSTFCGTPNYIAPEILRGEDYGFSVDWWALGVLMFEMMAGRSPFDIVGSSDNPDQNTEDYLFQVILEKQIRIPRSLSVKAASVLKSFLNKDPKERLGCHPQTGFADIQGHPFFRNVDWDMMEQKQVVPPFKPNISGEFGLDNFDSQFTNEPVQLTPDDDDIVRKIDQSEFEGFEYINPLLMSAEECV
The settings on record: at 0.1 µM.

The target of test [3] is T1, Protein kinase C iota type (Homo sapiens). The settings on record: at 1 µM.
In test [4] the target is Protein kinase C theta type (Homo sapiens) (UniProt Q04759). The settings on record: at 0.1 µM.
Chain of Protein kinase C theta type (Homo sapiens) (Q04759 whole entry, looked up): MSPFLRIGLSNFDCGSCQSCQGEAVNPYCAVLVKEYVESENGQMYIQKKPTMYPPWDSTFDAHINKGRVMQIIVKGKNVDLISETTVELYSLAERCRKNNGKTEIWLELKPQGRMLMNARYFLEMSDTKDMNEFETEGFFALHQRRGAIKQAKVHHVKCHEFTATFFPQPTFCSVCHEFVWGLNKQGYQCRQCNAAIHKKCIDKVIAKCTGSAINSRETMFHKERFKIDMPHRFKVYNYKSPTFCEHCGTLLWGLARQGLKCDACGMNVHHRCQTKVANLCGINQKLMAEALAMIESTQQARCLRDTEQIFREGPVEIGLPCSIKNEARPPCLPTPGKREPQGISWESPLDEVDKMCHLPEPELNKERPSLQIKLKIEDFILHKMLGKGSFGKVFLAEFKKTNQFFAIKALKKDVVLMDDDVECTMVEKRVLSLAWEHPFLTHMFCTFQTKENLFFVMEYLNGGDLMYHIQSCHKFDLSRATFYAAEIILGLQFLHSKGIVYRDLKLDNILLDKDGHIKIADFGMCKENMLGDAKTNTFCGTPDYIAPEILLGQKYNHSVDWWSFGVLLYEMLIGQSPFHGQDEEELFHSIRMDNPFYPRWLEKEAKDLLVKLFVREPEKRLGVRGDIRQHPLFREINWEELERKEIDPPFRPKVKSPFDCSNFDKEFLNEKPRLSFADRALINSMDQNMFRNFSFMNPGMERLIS
The target is the same in test [5]. To be noted: at 1 µM.
In test [6] the target is Protein kinase C beta type (Homo sapiens) (UniProt P05771). The settings on record: at 0.1 µM.
Chain of Protein kinase C beta type (Homo sapiens) (P05771 2-671 limits assumed): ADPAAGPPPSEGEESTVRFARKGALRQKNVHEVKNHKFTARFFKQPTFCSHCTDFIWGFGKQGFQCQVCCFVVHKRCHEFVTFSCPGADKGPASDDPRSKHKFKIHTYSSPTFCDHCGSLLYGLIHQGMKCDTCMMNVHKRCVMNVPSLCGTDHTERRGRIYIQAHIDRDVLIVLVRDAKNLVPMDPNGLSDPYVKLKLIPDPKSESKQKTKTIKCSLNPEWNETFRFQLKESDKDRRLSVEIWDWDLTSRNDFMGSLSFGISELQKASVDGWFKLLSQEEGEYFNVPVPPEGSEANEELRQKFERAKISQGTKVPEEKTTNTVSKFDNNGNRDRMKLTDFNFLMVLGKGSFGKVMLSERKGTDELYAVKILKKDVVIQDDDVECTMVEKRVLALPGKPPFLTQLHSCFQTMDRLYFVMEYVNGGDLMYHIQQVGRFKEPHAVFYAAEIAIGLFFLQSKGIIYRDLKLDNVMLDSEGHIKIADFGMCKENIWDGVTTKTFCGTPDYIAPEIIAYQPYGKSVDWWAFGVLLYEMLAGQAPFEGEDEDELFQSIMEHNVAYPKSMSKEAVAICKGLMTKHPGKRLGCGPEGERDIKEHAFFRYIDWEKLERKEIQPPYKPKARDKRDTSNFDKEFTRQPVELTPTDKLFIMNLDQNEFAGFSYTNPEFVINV
Test [7] has the same target. The settings on record: at 1 µM.
The target of test [8] is T2, Serine/threonine-protein kinase D1 (Homo sapiens) (UniProt Q15139).
T2 sequence (whole entry): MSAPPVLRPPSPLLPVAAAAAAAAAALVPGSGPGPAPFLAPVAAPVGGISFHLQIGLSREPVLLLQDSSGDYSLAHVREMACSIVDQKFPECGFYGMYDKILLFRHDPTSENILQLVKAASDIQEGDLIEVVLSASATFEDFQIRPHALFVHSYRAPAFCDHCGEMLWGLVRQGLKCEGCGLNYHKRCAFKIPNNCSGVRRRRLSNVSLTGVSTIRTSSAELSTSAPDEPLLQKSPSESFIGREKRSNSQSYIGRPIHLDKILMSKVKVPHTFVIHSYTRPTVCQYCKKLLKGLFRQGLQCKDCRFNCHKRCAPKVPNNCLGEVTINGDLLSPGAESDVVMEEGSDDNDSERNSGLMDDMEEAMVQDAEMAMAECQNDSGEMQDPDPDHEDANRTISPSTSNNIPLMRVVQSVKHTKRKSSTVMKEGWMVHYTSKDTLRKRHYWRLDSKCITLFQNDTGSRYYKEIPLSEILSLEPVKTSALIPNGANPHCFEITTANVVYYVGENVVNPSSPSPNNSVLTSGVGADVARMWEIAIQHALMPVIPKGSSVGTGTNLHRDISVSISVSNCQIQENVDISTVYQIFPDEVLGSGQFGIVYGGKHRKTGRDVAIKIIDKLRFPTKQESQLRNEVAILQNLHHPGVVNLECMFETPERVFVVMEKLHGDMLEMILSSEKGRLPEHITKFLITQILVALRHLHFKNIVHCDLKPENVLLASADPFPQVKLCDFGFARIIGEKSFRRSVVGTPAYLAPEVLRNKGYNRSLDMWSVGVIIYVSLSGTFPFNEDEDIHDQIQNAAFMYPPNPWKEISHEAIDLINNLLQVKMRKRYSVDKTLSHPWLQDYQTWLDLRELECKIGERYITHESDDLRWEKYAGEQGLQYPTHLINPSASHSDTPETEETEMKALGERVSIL
To be noted: at 0.1 µM.

Test [9] has as its target T2, Serine/threonine-protein kinase D1 (Homo sapiens). The settings on record: at 1 µM.
For test [10], the target named is T3, Serine/threonine-protein kinase D2 (Homo sapiens) (UniProt Q9BZL6).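 Also: reported percent inhibition values are means, part of the GSK PKIS kinase panel screen.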
T3 sequence (whole entry): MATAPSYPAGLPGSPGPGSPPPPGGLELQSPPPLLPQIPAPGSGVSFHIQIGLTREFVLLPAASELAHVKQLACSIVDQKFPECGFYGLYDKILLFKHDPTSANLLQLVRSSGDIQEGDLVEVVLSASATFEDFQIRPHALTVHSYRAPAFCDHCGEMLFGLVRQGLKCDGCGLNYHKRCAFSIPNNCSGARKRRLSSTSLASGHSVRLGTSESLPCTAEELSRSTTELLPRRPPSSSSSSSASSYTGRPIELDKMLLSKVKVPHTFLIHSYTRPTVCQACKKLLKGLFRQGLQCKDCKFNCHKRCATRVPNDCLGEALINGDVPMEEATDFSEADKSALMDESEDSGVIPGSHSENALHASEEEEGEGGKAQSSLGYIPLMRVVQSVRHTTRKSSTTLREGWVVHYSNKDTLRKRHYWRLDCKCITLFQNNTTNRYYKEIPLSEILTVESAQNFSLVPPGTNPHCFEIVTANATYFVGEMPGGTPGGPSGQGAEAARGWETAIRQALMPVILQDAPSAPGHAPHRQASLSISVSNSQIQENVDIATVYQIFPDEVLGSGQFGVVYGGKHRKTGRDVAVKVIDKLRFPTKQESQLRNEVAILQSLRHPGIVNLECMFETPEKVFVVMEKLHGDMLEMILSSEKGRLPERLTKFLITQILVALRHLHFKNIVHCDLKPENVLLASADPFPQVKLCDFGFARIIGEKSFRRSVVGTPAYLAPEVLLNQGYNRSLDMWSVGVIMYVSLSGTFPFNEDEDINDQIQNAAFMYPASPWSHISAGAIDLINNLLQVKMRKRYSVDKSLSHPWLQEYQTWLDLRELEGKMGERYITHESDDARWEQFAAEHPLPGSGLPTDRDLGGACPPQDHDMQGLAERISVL
The settings on record: at 0.1 µM.

Structures are written as SMILES.

On to `Cc1cccc(-c2n[nH]cc2-c2ccc3ncccc3n2)n1`, for which the inhibition in test [1] was 0.55%; in test [2] it was 0.4%; in [3], -1.7%; in test [4], 0.33%; in test [5], -0.49%; in [6], 0.52%. For the same compound, the inhibition in test [7] worked out at 0.49%; in test [8], 2.77%; in [9] it was 32.8%; in test [10], 5.63%.

For `NC(=O)c1cccc(Nc2nccc(Nc3cccc4[nH]ncc34)n2)c1`, the inhibition in [1] was 9.98%; in test [2], -0.89%; in [3], -1.43%; in [4], 0.02%; in test [5], 6.28%; in test [6], -1.01%. Also, the inhibition is 7.52% in test [7], -1.68% in test [8], 6.22% in test [9] and -1.94% in [10].

Regarding `CCn1c(-c2nonc2N)nc2cnc(Oc3cccc(NC(=O)c4ccc(OCCN5CCOCC5)cc4)c3)cc21`, the inhibition in [1] is 55%; in test [2], 23.4%; in test [3] it was 64.9%; in test [4], 20%; in test [5] it was 67.4%; in test [6], 11.6%. The inhibition amounted to 42.4% in test [7], 2.46% in test [8], 3.36% in test [9] and 3.04% in [10].

For the compound `COc1cc2ncn(-c3cc(O[C@H](C)c4ccccc4Cl)c(C(N)=O)s3)c2cc1OC`, the inhibition was found to be 4.01% in [1]; 2.97% in [2]; 0.22% in test [3]; 3.41% in test [4]; 4.9% in test [5]; 2.75% in [6]. For the same compound, the inhibition in test [7] amounted to 3.52%; in test [8], 1.04%; in test [9], 3.84%; in test [10] it was 2.69%.

Regarding `COc1ccc(COc2ccc(Cc3cnc(N)nc3N)cc2OC)cc1`, the inhibition was 0.23% in [1]; 0.94% in test [2]; 2.56% in test [3]; 0.95% in test [4]; -0.58% in [5]; 2% in test [6]. Further, the inhibition was 1.96% in [7], 0.61% in test [8], 2.03% in test [9] and -0.07% in test [10].

On to `NS(=O)(=O)c1cccc(-c2ccc3c(NC(=O)C4CC4)n[nH]c3c2)c1`, for which the inhibition was 3.74% in test [1]; 0.3% in test [2]; 0.53% in test [3]; 0.17% in test [4]; 0.88% in [5]; -0.62% in [6]. Also, the inhibition in test [7] is 2.57%; in test [8], -0.83%; in test [9], 0.65%; in test [10] it was -0.79%.

As to `COc1ccc(-c2coc3ncnc(N)c23)cc1`, the inhibition in [1] amounted to 3.98%; in test [2] it was 1.44%; in test [3], 3.36%; in test [4] it was 1.7%; in [5], 1.28%; in test [6] it was 1.62%. Also, the inhibition in test [7] came to 2.4%; in test [8], 4.27%; in test [9], 6.99%; in test [10], 4.87%.

Consider `COc1ccc(-c2ccncc2)cc1C(N)=O`, for which the inhibition in test [1] was found to be 1.71%; in test [2], 0.36%; in test [3] it was 1.27%; in [4], 2.73%; in test [5], 4.84%; in test [6], 0.88%. In addition, the inhibition in [7] was determined as 2.35%; in test [8], 5.51%; in test [9] it was 15.2%; in test [10], 4.91%.

Consider `Fc1cccc(COc2ccc(Nc3ncnc4sc(-c5cccs5)cc34)cc2Cl)c1`, for which the inhibition in test [1] was 2.13%; in test [2], 0.71%; in [3], 1.19%; in [4] it was 0.32%; in test [5] it was 0.01%; in [6], -0.19%. In addition, the inhibition in test [7] was 0.44%; in test [8], 0.09%; in test [9], 0.23%; in [10], -1.32%.

In the case of `COc1cccc(-n2ncc3c(N/N=C/c4cccc(F)c4)ncnc32)c1`, the inhibition in [1] was 1.92%; in [2] it was 1.95%; in test [3] it was 1.9%; in [4], 0.55%; in test [5] it was 2.23%; in test [6], 1.7%. Moreover, the inhibition in test [7] was 3.14%; in test [8], -1.15%; in [9], 0.28%; in test [10] it was -1.06%.

For the compound `Cc1ccc(C(=O)NC2CCCCC2)cc1-c1ccc(C(=O)NCC2CC2)cc1`, the inhibition in [1] was 3.86%; in [2], 0.11%; in [3] it was 2.97%; in test [4], 1.39%; in test [5], 0.58%; in test [6] it was 1.11%. Further, the inhibition in [7] was found to be 3.12%; in test [8] it was 1.97%; in [9], 2.69%; in test [10], 1.98%.

Consider `CCc1cccc(NC(=O)Nc2ccc(Oc3ccc4nc(NC(=O)OC)[nH]c4c3)cc2)c1`, for which the inhibition in [1] is 2%; in test [2], 0.46%; in test [3], -1.58%; in test [4], 0.42%; in test [5] it was 1.12%; in test [6], -0.27%. The inhibition in test [7] was -1.17%; in [8], 1.25%; in test [9] it was 1.01%; in [10] it was 0.52%.

Regarding `CS(=O)(=O)CCNCc1nc(-c2ccc3ncnc(Nc4ccc(F)c(Cl)c4)c3c2)cs1`, the inhibition in [1] was 0.73%; in test [2] it was -0.92%; in test [3] it was -0.18%; in test [4], 0.64%; in [5], 2.27%; in test [6], -0.23%. The inhibition was 2.18% in test [7], 1.88% in [8], 2.6% in test [9] and 0.4% in test [10].

As to `CC(C)=Cc1cccc2c1/C(=N/Nc1ccc(S(N)(=O)=O)cc1)C(=O)N2`, the inhibition amounted to 1.25% in test [1]; 0.62% in test [2]; 0.09% in test [3]; 1.24% in test [4]; 6.89% in [5]; 0.32% in test [6]. Moreover, the inhibition in [7] was 1.68%; in [8], 2.84%; in test [9], 13.5%; in [10], -0.05%.

On to `COc1cc2ncn(-c3cc(OCc4ccccc4C(F)(F)F)c(C(N)=O)s3)c2cc1OC`, for which the inhibition worked out at 0.51% in [1]; 3.36% in [2]; 3.32% in test [3]; 2.16% in test [4]; 3.1% in test [5]; 1.23% in test [6]. The inhibition in [7] was found to be 2%; in test [8] it was 0.73%; in test [9] it was 0.99%; in [10], 1.16%.

Regarding `CC1=C(C(=O)Nc2ccc3[nH]ncc3c2)C(c2ccc3ccccc3c2)CC(=O)N1` (stereo not given), the inhibition in [1] amounted to 2.79%; in [2] it was 1.06%; in test [3], 0.77%; in [4] it was 1.49%; in test [5] it was 3%; in [6], 0.83%. The inhibition was 1.67% in [7], 2.78% in test [8], 9.17% in test [9] and 2.02% in test [10].

Take `Cc1nn(C)c2cc(N(C)c3ccnc(Nc4cccc(S(N)(=O)=O)c4)n3)ccc12`: the inhibition in [1] was determined as 10.3%; in test [2], 2.3%; in test [3], 3.87%; in [4] it was 1.21%; in test [5] it was 2.49%; in [6], 2.72%. The inhibition in test [7] is 6.99%; in [8], 2.29%; in test [9] it was 4.44%; in test [10], 3.66%.

One may read the inhibition as the relative decrease from the control value, in per cent.
